From PubChem
In the library only some 5.4% were active in any assay of this set; here they are far more common.
CSC inhib = cancer stem cell inhibition | cancer stem cell-like cells viability, luminescence | inhibition, % at 7.5 µM | 1.1% of 300,000 active; in the data active = inhibition above about 75%; inconclusive = no clear call, values can overlap the other calls; tested in HMLE shEcad cells
PP1 inh = PP1-alpha (human) inhibition in PP5 counter-screen. P62136. purified PP1alpha, OMFP fluorescence. inhibition, % at 6.7 µM. 0.9% of 320,000 active;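 active = inhibition above the mean inhibition of all tested compounds plus 3 SD, computed separately for each screening campaign, cut at about 15% in these data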
Target sequence (P62136 whole entry, looked up): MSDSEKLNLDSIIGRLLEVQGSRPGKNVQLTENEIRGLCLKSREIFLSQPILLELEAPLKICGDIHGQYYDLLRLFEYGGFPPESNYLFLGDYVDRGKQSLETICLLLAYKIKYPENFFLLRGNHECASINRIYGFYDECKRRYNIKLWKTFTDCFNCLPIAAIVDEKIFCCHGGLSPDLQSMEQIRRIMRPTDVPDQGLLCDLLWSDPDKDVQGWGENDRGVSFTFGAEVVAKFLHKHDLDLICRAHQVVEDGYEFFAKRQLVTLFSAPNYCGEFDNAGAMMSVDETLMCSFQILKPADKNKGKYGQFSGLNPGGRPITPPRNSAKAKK
ALR H2O2 inh = inhibitors of human sulfhydryl oxidase ALR; P55789; AID 485317; inhibition, % (concentration not given with the values); purified ALR, DTT oxidation, H2O2 HRP-luminol luminescence; 3.8% of 290,000 active;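 active = mean replicate inhibition above about 79%, with every replicate also reaching it, limit read from the data; inconclusive = only one of the two criteria met; inactive = mean below limit and not every replicate reaching it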
Target sequence (P55789 whole entry, looked up): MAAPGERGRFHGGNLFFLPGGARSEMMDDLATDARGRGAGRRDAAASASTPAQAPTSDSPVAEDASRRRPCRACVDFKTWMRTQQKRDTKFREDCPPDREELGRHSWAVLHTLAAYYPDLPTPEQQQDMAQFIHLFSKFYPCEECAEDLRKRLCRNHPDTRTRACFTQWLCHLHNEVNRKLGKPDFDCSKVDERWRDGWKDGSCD
PP5 primary = blocks human protein phosphatase 5 activity. purified PP5c, OMFP substrate fluorescence. inhibition, % at 6.7 µM. 0.18% of 320,000 active. P53041;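 active = inhibition above the campaign's mean inhibition across all tested compounds plus 3 SD, cut at about 9.5% in these data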;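 also: 0% = DMSO only and 100% = 100 µM cantharidin control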
Calb FLC = affects C. albicans growth with fluconazole | 0.57% of 300,000 active | C. albicans CaCi-2 (fluconazole-resistant clinical isolate) + fluconazole, Alamar Blue growth, 48 h | growth inhibition, % (concentration not given with the values) | AID 1979;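 active = growth inhibition above about 58% in most replicates, limit read from the data, passing the limit was not always enough; inconclusive = exactly half the replicates above a set limit; inactive = most replicates below a set limit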;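 also: all wells also contain fluconazole at 8 µg/ml as a sub-toxic cotreatment; 0% = median of DMSO wells and 100% = median of geldanamycin control wells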
Active calls of the source: *.

How did CSC(=Nc1ccccc1)C1=C(O)COC1=O do in these assays?
CSC inhib: 2; PP1 inh: 1; ALR H2O2 inh: 97*; PP5 primary: 0; Calb FLC: -6

What do the screens show for `COc1cc(/C=C/C(=O)OCC(=O)NCCC2=CCCCC2)ccc1O`?
CSC inhib: 14; PP1 inh: -2; ALR H2O2 inh: 99*; PP5 primary: 0; Calb FLC: -12

What do the screens show for `Cc1ccc(-c2nc3ccccc3nc2Cl)cc1`?
CSC inhib: 8; PP1 inh: -2; ALR H2O2 inh: 91*; PP5 primary: 2; Calb FLC: -9

What do the screens show for `O=C(CSc1nnc(-c2cccnc2)n1Cc1ccco1)c1ccc2ccccc2c1`?
CSC inhib: 5; PP1 inh: 0; ALR H2O2 inh: -12; PP5 primary: 4; Calb FLC: 8

Results for Cc1ccc2ccc(C(Nc3cccc(C(F)(F)F)c3)c3cccnc3)c(O)c2n1 (stereo not drawn) ?
CSC inhib: 4; PP1 inh: -2; ALR H2O2 inh: -5; PP5 primary: -1; Calb FLC: 0

Results for Cc1nn(C)c(C)c1NC(=O)CSc1nc(-c2ccccc2Cl)nc2c1cnn2-c1ccccc1 ?
CSC inhib: -7; PP1 inh: 16*; ALR H2O2 inh: -8; PP5 primary: 0; Calb FLC: -9

How did CC(C)CC1(C(=O)O)NC(c2ccccc2O)C2C(=O)N(C(C)C)C(=O)C21 (stereo not drawn) do in these assays?
CSC inhib: -2; PP1 inh: -4; ALR H2O2 inh: 93*; PP5 primary: 3; Calb FLC: 0

Results for COc1cc(NC(=O)CSc2ncnc3sc4c(c23)CCCC4)c(C(=O)O)cc1OC ?
CSC inhib: -11; PP1 inh: 1; ALR H2O2 inh: 88*; PP5 primary: 1; Calb FLC: 0

How did C=CCNCCOc1ccc(C(C)(C)c2ccccc2)cc1 do in these assays?
CSC inhib: 53; PP1 inh: -3; ALR H2O2 inh: -5; PP5 primary: -1; Calb FLC: -28

Results for Cc1ccn(CC(=O)N2CCCC(N3CCN(c4cccc(Cl)c4)CC3)C2)n1 (stereo not drawn) ?
CSC inhib: -1; PP1 inh: 1; ALR H2O2 inh: 99*; PP5 primary: 1; Calb FLC: -1

How did Cc1cc(C)nc(-n2ncc3c2CC(c2cccc(Cl)c2)CC3=O)n1 (stereo not drawn) do in these assays?
CSC inhib: 81*; PP1 inh: 10; ALR H2O2 inh: 27; PP5 primary: 2; Calb FLC: 23

Results for Oc1ccc(-c2[nH]ncc2-c2cnn(-c3ccccc3)c2)c(O)c1 ?
CSC inhib: 29; PP1 inh: -4; ALR H2O2 inh: 98*; PP5 primary: 0; Calb FLC: 7

What do the screens show for `Cc1ccc(C(=O)ON=C2CCN(c3ccc([N+](=O)[O-])cc3)CC2)cc1`?
CSC inhib: 6; PP1 inh: 16*; ALR H2O2 inh: 9; PP5 primary: 3; Calb FLC: 16

What do the screens show for `Cc1ccc(-c2nc(SCC(=O)N(C)C3CCS(=O)(=O)C3)[nH]c2-c2ccc(C)cc2)cc1` (stereo not drawn)?
CSC inhib: -9; PP1 inh: -2; ALR H2O2 inh: 98*; PP5 primary: 3; Calb FLC: 16

Results for S=C(Nc1ccc(Oc2ccccc2)cc1)NC1CCCCC1 ?
CSC inhib: -6; PP1 inh: 0; PP5 primary: 1; Calb FLC: 0

How did O=C(CSc1n[nH]c(=O)n1Cc1ccco1)c1ccc(F)cc1 do in these assays?
CSC inhib: 10; PP1 inh: 0; ALR H2O2 inh: 47; PP5 primary: 0; Calb FLC: 3

What do the screens show for `CCOc1ccc(-c2nc(CSCC(=O)NC3CC3)c(C)o2)cc1`?
CSC inhib: -13; PP1 inh: -5; ALR H2O2 inh: 99*; PP5 primary: -4; Calb FLC: 9

How did COc1ccc(-c2cc(C3CCN(Cc4cccc(C(F)(F)F)c4)CC3)[nH]n2)cc1 do in these assays?
CSC inhib: 55; PP1 inh: 0; ALR H2O2 inh: -18; PP5 primary: 6; Calb FLC: 70*

Results for COc1ccc(S(=O)(=O)Nc2ccc(O)c(Sc3ncn[nH]3)c2)cc1 ?
CSC inhib: 8; PP1 inh: -3; PP5 primary: -1; Calb FLC: 11

How did Cc1ccc(NNC(=O)c2ccno2)c(C)c1 do in these assays?
CSC inhib: 37; PP1 inh: 1; ALR H2O2 inh: 99*; PP5 primary: 2; Calb FLC: 41

Results for Cc1csc2nc(O)c(C(=O)NC3CCCCCC3)c(=O)n12 ?
CSC inhib: 15; PP1 inh: 4; ALR H2O2 inh: 5; PP5 primary: -2; Calb FLC: -6

What do the screens show for `Cc1ccc(-c2cc(C(=O)NCCc3ccccn3)c3ccccc3n2)c(C)c1`?
CSC inhib: 16; PP1 inh: 3; PP5 primary: 2; Calb FLC: -8

Results for O=C(O)CCCC(=O)Nc1cccc(C(=O)Nc2ccccc2C(=O)O)c1 ?
CSC inhib: -4; PP1 inh: -2; ALR H2O2 inh: -3; PP5 primary: -2; Calb FLC: -3

Results for COc1ccccc1N1CCN(CCCC(=O)c2ccc(F)cc2)CC1 ?
CSC inhib: 2; PP1 inh: 1; ALR H2O2 inh: 64; PP5 primary: 0

Results for CC(=O)C1=C(O)C(=O)N(c2cc(C(C)(C)C)on2)C1c1ccc(C(C)C)cc1 (stereo not drawn) ?
CSC inhib: -5; PP1 inh: 8; ALR H2O2 inh: 22; PP5 primary: 2; Calb FLC: 35

What do the screens show for `COc1ccccc1-n1c(-c2cc(-c3ccc(F)cc3)n[nH]2)n[nH]c1=S`?
CSC inhib: -4; PP1 inh: 0; ALR H2O2 inh: 77*; PP5 primary: 1; Calb FLC: inconclusive

Results for CCn1c(=O)n(CC)c2cc(N3CCCC3)c(NC(=O)c3ccc(F)cc3)cc21 ?
CSC inhib: 44; PP1 inh: 0; ALR H2O2 inh: 100*; PP5 primary: 1; Calb FLC: 19

What do the screens show for `COc1cc(/C=N/N2C(=O)CSC2=S)ccc1O`?
CSC inhib: 3; PP1 inh: 8; PP5 primary: -3; Calb FLC: 19

What do the screens show for `CCCCNc1c(-c2cccc(-c3cc(C(C)=O)cs3)c2)nc2cc(C)ccn12`?
CSC inhib: 24; PP1 inh: 8; PP5 primary: 5; Calb FLC: 12

How did CC[n+]1cc(-c2ccccc2)nc(N2CCOCC2)n1 do in these assays?
CSC inhib: 15; PP1 inh: -1; ALR H2O2 inh: -8; PP5 primary: 4; Calb FLC: -4

Results for CNc1sc(C(=O)c2cccs2)c(N)c1-c1nc2ccccc2s1 ?
CSC inhib: 38; PP1 inh: 8; ALR H2O2 inh: 3; PP5 primary: 2; Calb FLC: 6

How did O=C1Nc2ccccc2/C1=N\N=C\c1ccc(O)c(O)c1 do in these assays?
CSC inhib: 26; PP1 inh: 2; ALR H2O2 inh: 99*; PP5 primary: -1; Calb FLC: 14

What do the screens show for `Cc1ccc(N/N=C2/CCCNC2=O)cc1`?
CSC inhib: -3; PP1 inh: 0; ALR H2O2 inh: 90*; PP5 primary: 1; Calb FLC: -4

What do the screens show for `C=CCOc1cccc(C2C(C(=O)c3ccc(C)o3)=C(O)C(=O)N2Cc2ccncc2)c1` (stereo not drawn)?
CSC inhib: -1; PP1 inh: 6; ALR H2O2 inh: 9; PP5 primary: -1; Calb FLC: 8
